Screening results (PubChem BioAssay)
Cycloheximide cs = affects cycloheximide protein synthesis inhibition readout, counter-screen; 12% of 300,000 active; cell reporter, cycloheximide protein synthesis inhibition counterscreen; AID 2314; max response, %; in the data active = max response mostly above about 13%, no sharp cut-off; inactive = mostly below about 14%; also: read at 38.3 µM for the half of the compounds with a filed dose; 0% is about no effect
Pf growth 96h = inhibits malaria parasite growth, 96 h; P. falciparum luciferase reporter growth, 96 h; Potency, µM (top dose mostly 28.7 µM), for inactives: at the highest dose activity change, negative = inhibition, most hits filed as inhibitors; 6.9% of 320,000 active; also: potency is read from the fitted curve at half-maximal effect; % is scaled to controls: 0 for no effect and ±100 for the full control effect
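P. falciparum expressing integrated firefly luciferase grown in erythrocytes (2% hematocrit, 0.05% parasitemia final) with compounds for 96 hours at 37 C, 5% CO2. Growth inhibition read as loss of luminescence after adding luciferase detection reagent.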
Pf growth 48h = P. falciparum growth inhibition at 48 hours (one generation). P. falciparum luciferase growth in erythrocytes, 48 h. Potency, µM (doses to about 28.7 µM), without a hit: at the top dose activity change, negative = inhibition, hits mostly inhibitors. 5.9% of 310,000 active; also: potency is read from the fitted curve at half-maximal effect; % is scaled to controls: 0 for no effect and ±100 for the full control effect
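Luciferase-expressing P. falciparum in infected erythrocytes (2% hematocrit, 0.1% parasitemia final) in RPMI 1640/0.5% Albumax were exposed to compound for 48 hours at 37 C, 5% CO2; growth read as luminescence.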
Shiga toxin inh = Shiga toxin inhibition | Vero cells, Shiga toxin protein synthesis inhibition reporter | inhibition, % at 38.7 µM | 9.2% of 290,000 active | AID 2315; in the data active = inhibition mostly above about 28%, no sharp cut-off; inactive = mostly below about 43%; also: 0% is about no effect
Marburg entry inh = blocks Marburg virus binding to or entry into cells. Marburg virus pseudotyped entry inhibition, cell reporter. Potency, µM (series often up to 37.8 µM), inactives show at the highest dose activity change, negative = inhibition, actives largely listed as inhibitors. 1.8% of 300,000 active. AID 540276; calls by dose curve; tested in HEK293 cells; also: potency is read from the fitted curve at half-maximal effect; % is scaled to controls: 0 for no effect and ±100 for the full control effect
LASV entry inh = Lassa virus entry inhibition | Lassa virus pseudotype entry inhibition, cell reporter | 1.2% of 300,000 active | Potency, µM (titrated, usually from 37.9 µM), inactives show top-dose activity change, negative = inhibition, usual class: inhibitors; calls by dose curve; tested in HEK293 cells; also: potency is read from the fitted curve at half-maximal effect; % is scaled to controls: 0 for no effect and ±100 for the full control effect; nearly all actives have a fitted effect of over 50% in size
* marks the source's active call; other numbers are inactive results; ? = inconclusive; / = not tested or not shown; [ ] = remark or other dose. Only some compounds are listed: those with a hit (about 19% of all), similar ones and a draw of the others. Unless noted, calls follow the shape of the dose curve; as a rule, active = well fitted inhibition curve with a large enough effect; inconclusive = small, poorly fitted or top-dose-only effect, or another doubt; inactive = no such curve, though single readings can be large or run the other way.

SMILES	Cycloheximide cs	Pf growth 96h	Pf growth 48h	Shiga toxin inh	Marburg entry inh	LASV entry inh
Cc1cc(Br)c2nc3c(c(C(=O)O)c2c1)CCCCC3	-0.2	8.28µM*	-2.7%	-4.8	3.6%	21.6%
Cc1ccc(S(=O)(=O)Cc2ccc(C(=O)N3CCC(C(N)=O)CC3)o2)cc1	3.0	10.4µM*	48.4%	7.8	/	/
O=C(CN1C(=O)CCC1=O)Nc1nc(-c2ccccn2)cs1	-5.3	?	/	-10.0	/	/
Cc1cc(-n2c(C)cc(C(=O)CN3C(=O)NC4(CCCCC4)C3=O)c2C)no1	9.7*	19.5%	13.1µM*	10.6	?	9.1%
O=S(=O)(NC(=S)NC1CCCCC1)c1ccc(Cl)cc1	-1.1	0.522µM*	40.2%	-3.2	9.7%	0.9%
O=C(CC(=O)Nc1ccccc1[N+](=O)[O-])Nc1ccccc1[N+](=O)[O-]	-0.9	8.0%	8.7%	-12.1	?	-37.2%[46.1 µM]
CCN(C(=O)COC(=O)c1ccccc1NCCO)c1cccc2ccccc12	/	10.4µM*	?	/	-16.3%[46.1 µM]	?
CC1(C)CC(NC(=O)COc2ccc3ccc(=O)oc3c2)CC(C)(C)N1	6.6	0.1%	16.7%	-3.9	/	/
Cc1cnc(C(=O)Nc2nnc(SCc3c(Cl)cccc3Cl)s2)cn1	-2.1	2.94µM*	2.62µM*	11.3	?	1.4%
Cc1nc(CSc2ccc(Cl)cc2)cc(N2CCOCC2)n1	9.7	7.38µM*	4.2%	-1.9	29.0%[46.1 µM]	21.4%
Cn1cc(Br)c(C(=O)N/N=C/c2cc3c(cc2Cl)OCO3)n1	23.7*	99.0%	71.5%	55.5	/	/
Cc1ccc2c(c1)NC(=O)C(CC(=O)NCCCN1CCc3ccccc3C1)O2 (stereo not drawn)	-9.2	-24.2%	/	-7.8	-4.6%	/
c1ccc(OCc2nn3c(-c4ccccn4)nnc3s2)cc1	32.5*	?	37.8%	68.1*	?	11.5%
COc1ccc(-c2cc(C(=O)N3CCCCCC3)no2)cc1OC	30.4*	134.2%	70.4%	51.7*	15.8%[46.1 µM]	?
CCn1c(Cc2ccccc2)nnc1SCC(=O)Nc1nc2ccccc2s1	-2.9	42.9%	1.0%	-9.4	?	0.8%
CCOc1ccc(Cn2c(CNS(=O)(=O)c3ccc(C(C)(C)C)cc3)nc3cccnc32)cc1	/	/	/	/	/	20.2%[46.1 µM]
Cc1cc(C(=O)NCc2ccc(S(N)(=O)=O)cc2)ccc1[N+](=O)[O-]	-0.7	11.5%	19.3%	-9.0	1.7%	-2.6%
CCN(CC)S(=O)(=O)c1ccc(NC(=O)COc2nc3ccccc3nc2N2CCOCC2)cc1	-6.1	?	-16.2%	-7.3	-22.2%	2.0%
Cn1cc(C(c2ccccc2)c2ccc(Cl)s2)c2ccccc21 (stereo not drawn)	/	/	/	/	8.0%[46.1 µM]	24.7%[46.1 µM]
C=CCSC(=S)Nc1c(C)n(C)n(-c2ccccc2)c1=O	-2.2	23.7%	-0.5%	-2.2	-0.1%[46.1 µM]	3.7%
Cc1ccc2[nH]c(=O)c(CN(CCCN(C)C)C(=S)NCCc3ccccc3)cc2c1	-1.7	-2.1%	?	-8.9	?	0.3%
CC(=O)n1c(C=Nc2ccc(Cl)cc2)c(O)c2ccccc21	12.1	?	1.47µM*	6.3	?	-3.1%[46.1 µM]
O=C(NC1CC1)c1ccc(COc2ccc(F)cc2)o1	14.4	?	?	25.0	1.6%	2.0%
COc1ccccc1Nc1cc(C)nc(Nc2ccccc2OC)n1	/	10.4µM*	?	/	-21.8%	-13.0%
O=C(NOCc1ccccc1)c1ccccc1	/	147.6%	79.0%	/	/	/
SMILES	Cycloheximide cs	Pf growth 96h	Pf growth 48h	Shiga toxin inh	Marburg entry inh	LASV entry inh
COc1ccc(N=Nc2ccc(N)nc2N)cc1	70.0*	210.0%	219.2%	106.5*	?	?
CN(C)c1ccc(/C=C/C(=O)c2ccc(O)cc2)cc1	/	/	/	/	?	-21.3%
O=C(COc1ccc(Cl)cc1Cl)Nc1ccc(CN2CCCCC2)cc1	-4.0	14.5%	?	-1.2	22.2%[46.1 µM]	-0.6%
COc1cccc(OCc2nc3ccccc3c(=O)n2N)c1	27.3*	0.8%	68.5%	84.4*	-2.6%	23.5%[14.3 µM]
COC(=O)C1CN(C(=O)COc2cccc(C)c2C)c2ccccc2O1 (stereo not drawn)	26.1*	-1.4%	-4.6%	44.1	/	/
Cc1ccc(NC(=S)NNc2ccc([N+](=O)[O-])cc2S(=O)(=O)Nc2ccccc2C(=O)O)cc1C	4.7	-19.1%	4.4%	34.9	-21.2%	13.0%
COc1ccc(-c2cc(=O)c3c(O)cc(O)cc3o2)cc1O	34.0*	/	/	70.1*	/	/
CCOC(=O)C1CCCN(S(=O)(=O)c2cc(Br)cc3c2N(C(C)=O)CC3)C1 (stereo not drawn)	-5.9	?	3.7µM*	-12.6	-16.3%[46.1 µM]	?
N#Cc1ccc(C23CC4(C2)[C@H](CN(Cc2ccc(-c5ccccc5)cc2)[C@@H]4c2ccccc2)C3c2ccc(C(F)(F)F)cc2)cc1 (stereo partly drawn)	-3.4	?	14.7µM*	-4.9	/	/
O=C(CNC(=O)c1cccc(F)c1)N/N=C/c1ccc([N+](=O)[O-])s1	17.9	?	-5.5%	-4.2	/	/
Cc1cccc(C(=O)Nc2cccc(S(=O)(=O)NCc3ccco3)c2)c1	/	-9.7%	-28.3%	/	10.9%	?
CCOc1ccccc1NCc1nnc(-c2ccccc2)o1	14.7*	9.9%	-3.9%	11.2	8.9%	?
CC12C(=O)N(c3nccs3)C(=O)C1(C)C1CCC2O1 (stereo not drawn)	/	/	/	/	-26.9%	-10.8%
OCc1cnc[nH]1	-1.1	9.28µM*	?	-8.9	-7.3%	3.9%
Cc1ccc(N(CC(=O)NC2CCCC2)C(=O)CCC(=O)Nc2ccccn2)cc1C	11.2	-6.5%	-20.8%	6.8	-8.5%	-8.1%
Cc1cc(C(=O)CSc2nc3ccccc3n2CCC#N)c(C)n1Cc1cccs1	46.0*	129.6%	?	55.2*	?	49.4%
Cc1ccccc1CN1CCNC(=O)C1CC(=O)NC1CCCCCCC1 (stereo not drawn)	-4.1	2.62µM*	?	-3.8	-10.2%[46.1 µM]	16.0%[46.1 µM]
Cc1cccc(NC(=O)CSCc2nc3c(nnn3Cc3ccc(F)cc3)c(=O)[nH]2)c1C	-0.9	-28.9%	4.9%	8.9	-15.9%[46.1 µM]	4.2%
O=C(Nc1ccc(Cl)cc1F)C1CC1	-0.5	-7.8%	3.0%	14.5	24.2%	3.7%
CCCCc1nnc(NC(=O)c2nc3nccc(C)n3n2)s1	3.2	?	-7.7%	7.3	12.3%[14.2 µM]	11.8%
Clc1ccccc1OCc1nc(-c2ccccn2)no1	32.8*	/	293.4%	69.8*	/	/
COc1ccc(CC(NC(C)=O)C(=O)NC2CCN(C(=O)C3CCCCC3)CC2)c(OC)c1 (stereo not drawn)	-4.9	34.9%	11.8%	-8.5	-6.1%[46.1 µM]	22.2%[46.1 µM]
